Screening results from PubChem.
PKA-R2B activ = PKA-R2B complex activation; P22694+P31323; PKA-R2B holoenzyme dissociation, Cy5-IP20 fluorescence polarization; R2B truncated from residue 108, S112A mutant; 0% DMSO only, 100% 113 µM cGMP; activation, % at 11.4 µM; 0.079% of 340,000 active; AID 504700;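 active = activation above a cutoff set at the mean over all compounds plus 3 SD, cut at about 18% in these data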;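 note: higher means more holoenzyme dissociation and a rise in polarization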
Target sequence (P31323 whole entry, looked up, other chains not shown, the tested form may be a part): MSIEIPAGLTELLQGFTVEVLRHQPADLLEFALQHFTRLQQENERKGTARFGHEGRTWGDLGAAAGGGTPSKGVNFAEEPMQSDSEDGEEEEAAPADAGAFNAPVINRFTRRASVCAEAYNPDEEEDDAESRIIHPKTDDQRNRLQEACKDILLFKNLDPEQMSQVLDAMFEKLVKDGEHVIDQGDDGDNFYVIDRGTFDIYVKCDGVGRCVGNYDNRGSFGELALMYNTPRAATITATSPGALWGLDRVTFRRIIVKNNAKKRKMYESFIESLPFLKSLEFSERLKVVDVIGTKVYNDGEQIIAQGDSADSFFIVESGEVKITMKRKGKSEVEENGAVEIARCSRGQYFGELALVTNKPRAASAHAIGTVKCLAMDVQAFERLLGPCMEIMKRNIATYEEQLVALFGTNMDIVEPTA
PKA-R1A activ = activators of PKA-R1A complex. activation, % at 11.4 µM. PKA-R1A dissociation, Cy5-IP20 fluorescence polarization; scaled: DMSO 0%, 113 µM cGMP 100%. P00514+P68181. 0.083% of 340,000 active;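 active = percent activation above the mean of all tested compounds plus 3 SD, cut at about 19% in these data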;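 note: higher means more PKAc released from R1A so a rise in polarization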
bovine MsrA act = activates bovine MsrA enzyme; purified bovine MsrA, absorbance read-out; activation, % at 10.6 µM; 0.3% of 360,000 active; in the data active = activation above about 7.5%
MsrA inh = inhibits bovine methionine sulfoxide reductase A; purified bovine MsrA, absorbance read-out; inhibition, % at 15.5 µM; 0.75% of 360,000 active; AID 651718; in the data active = inhibition above about 4.5%
MsrA act confirm = confirmation of bovine methionine sulfoxide reductase A activators; 12% of 1,000 active; activation, % at 10.6 µM; purified bovine MsrA, absorbance read-out; shares compounds with bovine MsrA act; in the data active = activation above about 4%;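 note: enzyme coupled to thioredoxin and thioredoxin reductase with NADPH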
Large screens that a line does not name were inactive (follow-up assays come after a bar, where shown). A selection: hits, their analogues and other compounds. The true share with any hit is near 1.1%.

C(=N\Nc1nc2ccccc2s1)/c1cccs1	none
CCc1nnc(NC(=O)CSc2nc(C)c3c(c2C#N)CCCC3)s1	bovine MsrA act 15 (no result: MsrA inh) | MsrA act confirm inactive
CCCCc1n[nH]c2c1/C(=N/O)CC(C)(C)C2	none
COc1ccc(S(=O)(=O)NC(CC(=O)NCCc2ccc(OC)c(OC)c2)C(C)C)cc1 (stereo unspecified)	bovine MsrA act 13 | MsrA act confirm inactive
Cc1ccc(S(=O)(=O)N2CCOCC2)cc1C(=O)OCC(=O)Nc1ccc2[nH]c(=O)[nH]c2c1	none
Cc1nc2ccccc2c(=O)n1/N=C/c1ccccc1	none
CCOC(=O)c1cc2nc(OCC)nc(OCC)c2[nH]1	bovine MsrA act 8.7 | MsrA act confirm inactive
Cc1nnc(N/N=C/c2ccco2)n1N	bovine MsrA act 16 | MsrA act confirm inactive
NC(=O)c1ccsc1NC(=O)COC(=O)Cc1cccc2ccccc12	none
O=S1(=O)C=C(Sc2ccc(Cl)cc2)c2ccccc2C1Cc1ccc(F)cc1 (stereo unspecified)	none (no result: PKA-R2B activ, PKA-R1A activ, bovine MsrA act)
CCN(CC)C(=O)c1sc2nc(Cc3ccccc3)[nH]c(=O)c2c1C	none
O=C(O)c1ccccc1C(=O)Nc1n[nH]c(=S)s1	bovine MsrA act 8.7 | MsrA act confirm inactive
N#CC(=C(c1ccccc1)c1ccccc1)c1ccccc1	none
Nc1nc(NCc2ccccc2)nc(NCCO)c1[N+](=O)[O-]	none
Cc1nc(SCC(=O)NCc2ccc3c(c2)OCO3)c(C#N)c2c1CCCC2	bovine MsrA act 9.2 | MsrA act confirm inactive
Cc1csc(N(C(=O)c2cccc(S(=O)(=O)N3CCCC3)c2)c2ccccc2)n1	bovine MsrA act 15 | MsrA act confirm inactive
Cc1ccc(C(=O)Nc2nccc(C)n2)cc1	bovine MsrA act 8.7 | MsrA act confirm inactive
CCOCCC(=O)Nc1ccc2c(c1)c(=O)n(C)n2-c1ccccc1F	bovine MsrA act 10 (no result: PKA-R2B activ, PKA-R1A activ) | MsrA act confirm inactive
CC(C)C[C@@H]1O[C@H](CCc2ccccc2)Cc2[nH]c(=S)[nH]c(=O)c21	bovine MsrA act 10 (no result: PKA-R2B activ, PKA-R1A activ) | MsrA act confirm inactive
CCc1nc2ccc(C(=O)Nc3ccc(NC(C)=O)cc3)cn2c1N(C)CCC(C)C	bovine MsrA act 8.8 (no result: PKA-R2B activ, PKA-R1A activ) | MsrA act confirm inactive
Cc1ccc(NC(=O)COC(=O)COc2ccc(Cl)cc2)c([N+](=O)[O-])c1	bovine MsrA act 16 | MsrA act confirm inactive
COc1ccc(C(C)=O)cc1CSC(=S)N1CCSCC1	none (no result: PKA-R2B activ, PKA-R1A activ, bovine MsrA act)
COc1ccc(/C=N/NC(=O)c2cc(-c3ccccc3)nc3ccccc23)cc1O	none
C=CCn1c(COc2ccc(Cl)cc2)nnc1SCC(=O)NCC(=O)OCC	bovine MsrA act 8.2 | MsrA act confirm inactive
CCN1CCc2c(C#N)c(N3CCOCC3)nc(N3CCOCC3)c2C1	none
Cc1cc(C)nc(N/N=C/c2cccc([N+](=O)[O-])c2)n1	bovine MsrA act 10 (no result: PKA-R2B activ, PKA-R1A activ) | MsrA act confirm inactive
CCN(CC)CCn1c2c(c(SCC(=O)Nc3nc4ccc(C)cc4s3)nc1=O)CCC2	bovine MsrA act 7.9 | MsrA act confirm inactive
Cc1ccc(S(=O)(=O)N2CCN(C(=O)COC(=O)COc3ccccc3)CC2)cc1	bovine MsrA act 9.9 | MsrA act confirm inactive
COc1cccc(C(=O)Nc2cccc3ccccc23)c1	bovine MsrA act 20 | MsrA act confirm inactive
CN(C)CCCNc1nc(N)c([N+](=O)[O-])c(NCCO)n1	none
O=C(Nc1cccc(C(=O)O)c1)Nc1cccc2ccccc12	bovine MsrA act 8.3 | MsrA act confirm inactive
COc1ccc2oc(=O)c(C(=O)NCCc3ccc(OC)c(OC)c3)cc2c1	bovine MsrA act 7.7 | MsrA act confirm inactive
CCOC(=O)c1cccc(NC(=O)c2cnc3ccccc3n2)c1	bovine MsrA act 13 | MsrA act confirm inactive
[O-]c1n[n+](-c2ccc(Cl)cc2Cl)cc2ccccc12	none
Cc1sc2nc3n(c(=O)c2c1C)CCCS3	none
Cc1ccc(C(N)=O)cc1S(=O)(=O)Nc1cccc(C)c1C	bovine MsrA act 16 | MsrA act confirm inactive
Cc1cc(NS(=O)(=O)c2ccc(NC(=O)c3cnc4sccn4c3=O)cc2)nc(C)n1	none
COC(=O)Cc1[nH]nc2c1C(c1c[nH]c3ccccc13)C(C#N)=C(N)O2 (stereo unspecified)	bovine MsrA act 12 | MsrA act confirm inactive
COc1ccc(C2=Nc3ccccc3N(C(=O)c3ccc4c(c3)OCO4)C2C(=O)Nc2c(C)cccc2C)cc1 (stereo unspecified)	none (no result: PKA-R2B activ, PKA-R1A activ, bovine MsrA act)
COc1cc(Nc2ccc(C)cc2)c([N+](=O)[O-])nc1[N+](=O)[O-]	none
O=C1NC(c2ccccc2)(c2ccccc2)C(=O)N1CNc1ccccn1	none (no result: PKA-R2B activ, PKA-R1A activ, bovine MsrA act)
CC(C)OP(=O)(OC(C)C)C(C)NC(=O)Cc1ccccc1 (stereo unspecified)	bovine MsrA act 17 | MsrA act confirm inactive
O=C(CSc1ccc(-c2nc3ccccc3[nH]2)cn1)Nc1ccc(S(=O)(=O)N2CCCC2)cc1	none
Cc1cc(-c2n[nH]c(=S)n2/N=C/C=C/c2ccco2)n[nH]1	none
Cc1[nH]nc2c1C(c1c[nH]c3ccccc13)C(C#N)=C(N)O2 (stereo unspecified)	none (no result: PKA-R2B activ, PKA-R1A activ)
Cn1c(=O)c2cc(NC(=O)CCc3ccccc3)ccc2n1-c1ccccc1F	none (no result: PKA-R2B activ, PKA-R1A activ)
S=c1[nH]nc(-c2ccc(Cl)cc2)n1/N=C/C=C/c1ccco1	none (no result: PKA-R2B activ, PKA-R1A activ)
O=C(COc1ccc2c(C(F)(F)F)cc(=O)oc2c1)NCc1cccs1	none
O=C(NCc1ccccc1)Nc1cccn(Cc2ccccc2Cl)c1=O	bovine MsrA act 9.1 | MsrA act confirm inactive
CC1CCc2c(sc(NC(=O)COC(=O)c3ccc(O)cc3)c2C#N)C1 (stereo unspecified)	none
N=C1/C(=C/c2cccn2-c2ccc([N+](=O)[O-])cc2)C(=O)N=C2SC=CN12	none
Nc1nc(=S)ss1	bovine MsrA act 38 | MsrA act confirm 28
CCCCOc1ccc(C2=CSC3=NCCN23)cc1[N+](=O)[O-]	none
CC(C)Cc1c(O)nc(SCC(=O)N2CCCCCC2)[nH]c1=O	bovine MsrA act 22 | MsrA act confirm inactive
O=C(O)c1ccccc1C(=O)Nc1nccs1	none
Cc1nnc(N/N=C/c2cccc(C(F)(F)F)c2)n1N	bovine MsrA act 13 | MsrA act confirm inactive
Cc1cccc(NCc2ccccc2O)c1C	bovine MsrA act 15 | MsrA act confirm inactive
CC(=O)O[C@@H]1C=C[C@@H](C#Cc2ccc(C(C)(C)C)cc2)O[C@@H]1COC(=O)NC(C)C	none (no result: PKA-R2B activ, PKA-R1A activ, bovine MsrA act)
COc1cc(/C=N/N=C2/NC(=O)C(Cc3ccc(F)cc3)S2)ccc1O (stereo unspecified)	none
